Measured values: paper PMC7862700, “An all-to-all approach to the identification of sequence-specific readers for epigenetic DNA modifications on cytosine”

Assays:
Assay in all cases: DAPPL (digital affinity profiling via proximity ligation, sequencing); 10 mM Tris-HCl pH 7.5, 50 mM NaCl, 1 mM DTT, 4% glycerol, room temperature, 30 min; GST-TFs on glutathione beads, 16-mer random dsDNA library, 0.1% formaldehyde crosslink after washing; high values mean tight binding
FEV = biological target: T1, FEV (Homo sapiens, UniProt Q99581 1-238); details: protein: recombinant; tags: N-terminal GST; dsDNA, one strand shown
T1 sequence: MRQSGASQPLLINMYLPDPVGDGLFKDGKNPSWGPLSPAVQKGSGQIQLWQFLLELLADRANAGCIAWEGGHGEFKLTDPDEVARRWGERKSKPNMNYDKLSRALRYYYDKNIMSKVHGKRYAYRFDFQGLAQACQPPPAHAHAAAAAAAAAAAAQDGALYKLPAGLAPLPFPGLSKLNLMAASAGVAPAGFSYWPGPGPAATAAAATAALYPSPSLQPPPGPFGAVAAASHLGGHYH
Procedure, shortened: (§1)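 Binding signal is defined as a hexamer's read frequency for one factor over its frequency for the tag-only sample. To obtain reads, GST-fused human transcription factors were expressed in yeast, captured on glutathione beads, barcoded with DNA and pooled with that sample. Pools met 200 nmole of a 16-mer random double-stranded DNA library in Tris/NaCl/DTT/glycerol buffer for 30 min at room temperature before washing, 0.1% formaldehyde crosslinking, proximity ligation (BsaI/T4 ligase, 1 h, 37 °C), PCR and Illumina NextSeq500 sequencing.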

ETV5 = ETV5 (Homo sapiens, UniProt P41161 1-510); details: protein: recombinant; tags: N-terminal GST; dsDNA, one strand shown
Procedure, shortened: as §1

HSF1 = HSF1 (Homo sapiens, UniProt Q00613 1-529); details: protein: recombinant; tags: N-terminal GST; chain copies: 3; dsDNA, one strand shown
Procedure, shortened: as §1

SPIC = biological target: T2, SPIC (Homo sapiens, UniProt Q8N5J4 1-248); details: protein: recombinant; tags: N-terminal GST; dsDNA, one strand shown
T2 sequence: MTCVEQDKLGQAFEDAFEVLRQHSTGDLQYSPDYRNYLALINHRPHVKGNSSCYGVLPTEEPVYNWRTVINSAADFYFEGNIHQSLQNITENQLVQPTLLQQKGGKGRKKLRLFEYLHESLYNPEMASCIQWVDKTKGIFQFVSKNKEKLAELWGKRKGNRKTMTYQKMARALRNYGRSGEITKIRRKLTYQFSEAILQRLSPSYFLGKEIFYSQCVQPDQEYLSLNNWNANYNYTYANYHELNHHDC
Procedure, shortened: as §1

ELF4 = ELF4 (Homo sapiens, UniProt Q99607 1-663); details: protein: recombinant; tags: N-terminal GST; dsDNA, one strand shown
Procedure, shortened: as §1

ELK4 = biological target: T3, ELK4 (Homo sapiens, UniProt P28324-2 1-405); details: protein: recombinant; tags: N-terminal GST; dsDNA, one strand shown
T3 sequence: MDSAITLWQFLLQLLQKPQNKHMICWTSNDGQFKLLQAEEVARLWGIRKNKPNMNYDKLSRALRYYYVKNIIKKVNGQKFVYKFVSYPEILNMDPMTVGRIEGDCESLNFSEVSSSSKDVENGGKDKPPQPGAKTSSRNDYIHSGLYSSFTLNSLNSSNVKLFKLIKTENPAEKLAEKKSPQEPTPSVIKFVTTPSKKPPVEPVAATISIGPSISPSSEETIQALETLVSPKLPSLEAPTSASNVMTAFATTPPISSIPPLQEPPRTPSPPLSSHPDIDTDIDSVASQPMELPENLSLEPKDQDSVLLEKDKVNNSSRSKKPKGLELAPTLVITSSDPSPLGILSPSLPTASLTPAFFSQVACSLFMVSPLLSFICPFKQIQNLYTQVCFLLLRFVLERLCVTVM
Procedure, shortened: as §1

ETV2 = biological target: T4, ETV2 (Homo sapiens, UniProt O00321 1-342); details: protein: recombinant; tags: N-terminal GST; dsDNA, one strand shown
T4 sequence: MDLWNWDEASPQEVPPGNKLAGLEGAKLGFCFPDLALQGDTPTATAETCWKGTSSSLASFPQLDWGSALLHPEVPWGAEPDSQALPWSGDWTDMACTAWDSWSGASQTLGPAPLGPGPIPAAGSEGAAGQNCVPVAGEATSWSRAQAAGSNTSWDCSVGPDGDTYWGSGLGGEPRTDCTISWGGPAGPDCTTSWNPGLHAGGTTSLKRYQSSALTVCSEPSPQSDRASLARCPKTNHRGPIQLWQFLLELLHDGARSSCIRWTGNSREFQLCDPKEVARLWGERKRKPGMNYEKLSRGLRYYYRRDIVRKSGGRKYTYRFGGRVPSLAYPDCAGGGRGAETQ
Procedure, shortened: as §1

ELF3 = biological target: T5, ELF3 (Homo sapiens, UniProt P78545 1-371); details: protein: recombinant; tags: N-terminal GST; dsDNA, one strand shown
T5 sequence: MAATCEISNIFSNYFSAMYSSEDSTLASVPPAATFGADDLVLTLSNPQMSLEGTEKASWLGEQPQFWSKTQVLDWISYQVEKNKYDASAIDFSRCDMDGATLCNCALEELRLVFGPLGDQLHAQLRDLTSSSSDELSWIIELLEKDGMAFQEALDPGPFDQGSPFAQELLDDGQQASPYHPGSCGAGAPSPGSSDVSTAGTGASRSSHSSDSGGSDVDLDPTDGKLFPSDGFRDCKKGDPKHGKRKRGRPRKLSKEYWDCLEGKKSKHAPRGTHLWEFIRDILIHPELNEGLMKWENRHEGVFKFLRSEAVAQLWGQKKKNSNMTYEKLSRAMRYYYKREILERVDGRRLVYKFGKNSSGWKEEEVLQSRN
Procedure, shortened: as §1

CRX = CRX (Homo sapiens, UniProt O43186 1-299); details: protein: recombinant; tags: N-terminal GST; dsDNA, one strand shown
Procedure, shortened: as §1

ETV1 = ETV1 (Homo sapiens, UniProt P50549 1-477); details: protein: recombinant; tags: N-terminal GST; dsDNA, one strand shown
Procedure, shortened: as §1

ERF = biological target: T6, ERF (Homo sapiens, UniProt P50548 1-548); details: protein: recombinant; tags: N-terminal GST; dsDNA, one strand shown
T6 sequence: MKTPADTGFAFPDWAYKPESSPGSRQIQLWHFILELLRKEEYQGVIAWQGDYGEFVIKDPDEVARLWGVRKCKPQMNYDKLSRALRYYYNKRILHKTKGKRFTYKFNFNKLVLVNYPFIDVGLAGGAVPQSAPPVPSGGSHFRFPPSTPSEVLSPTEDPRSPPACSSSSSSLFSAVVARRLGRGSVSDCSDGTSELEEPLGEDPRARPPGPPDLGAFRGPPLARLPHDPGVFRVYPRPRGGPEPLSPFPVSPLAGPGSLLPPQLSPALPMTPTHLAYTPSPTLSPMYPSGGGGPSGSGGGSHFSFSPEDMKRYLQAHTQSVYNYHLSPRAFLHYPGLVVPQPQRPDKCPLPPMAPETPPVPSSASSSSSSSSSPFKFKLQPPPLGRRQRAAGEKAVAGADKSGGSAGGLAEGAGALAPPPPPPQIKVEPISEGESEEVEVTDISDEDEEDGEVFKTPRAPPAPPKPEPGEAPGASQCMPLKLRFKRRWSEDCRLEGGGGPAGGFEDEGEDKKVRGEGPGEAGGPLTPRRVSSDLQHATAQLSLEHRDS
Procedure, shortened: as §1

ETV3L = biological target: T7, ETV3L (Homo sapiens, UniProt Q6ZN32 1-361); details: protein: recombinant; tags: N-terminal GST; dsDNA, one strand shown
T7 sequence: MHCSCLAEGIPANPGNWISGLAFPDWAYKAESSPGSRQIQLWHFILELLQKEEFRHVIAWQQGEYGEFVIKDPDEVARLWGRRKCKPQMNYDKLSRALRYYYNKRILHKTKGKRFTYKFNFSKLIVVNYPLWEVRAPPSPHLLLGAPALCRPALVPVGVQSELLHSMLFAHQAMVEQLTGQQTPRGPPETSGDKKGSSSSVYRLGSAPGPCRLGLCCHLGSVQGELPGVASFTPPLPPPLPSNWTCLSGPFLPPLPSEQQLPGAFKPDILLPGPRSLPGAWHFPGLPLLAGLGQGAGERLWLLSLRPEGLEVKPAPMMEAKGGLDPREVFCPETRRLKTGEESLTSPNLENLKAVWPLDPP
Procedure, shortened: as §1

ETS2 = biological target: T8, ETS2 (Homo sapiens, UniProt P15036 1-469); details: protein: recombinant; tags: N-terminal GST; dsDNA, one strand shown
T8 sequence: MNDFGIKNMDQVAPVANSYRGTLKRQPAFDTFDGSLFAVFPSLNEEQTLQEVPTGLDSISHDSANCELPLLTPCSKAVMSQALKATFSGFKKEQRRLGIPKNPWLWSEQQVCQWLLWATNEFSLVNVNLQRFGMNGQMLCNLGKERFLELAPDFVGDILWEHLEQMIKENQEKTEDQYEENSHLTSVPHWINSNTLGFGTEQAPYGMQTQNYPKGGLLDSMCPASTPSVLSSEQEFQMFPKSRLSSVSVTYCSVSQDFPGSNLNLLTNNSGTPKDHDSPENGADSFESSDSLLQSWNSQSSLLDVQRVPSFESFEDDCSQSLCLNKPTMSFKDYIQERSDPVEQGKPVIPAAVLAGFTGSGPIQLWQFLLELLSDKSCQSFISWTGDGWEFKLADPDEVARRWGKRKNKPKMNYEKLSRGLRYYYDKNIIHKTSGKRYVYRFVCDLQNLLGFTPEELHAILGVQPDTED
Procedure, shortened: as §1

SPDEF = biological target: T9, SPDEF (Homo sapiens, UniProt O95238 1-335); details: protein: recombinant; tags: N-terminal GST; dsDNA, one strand shown
T9 sequence: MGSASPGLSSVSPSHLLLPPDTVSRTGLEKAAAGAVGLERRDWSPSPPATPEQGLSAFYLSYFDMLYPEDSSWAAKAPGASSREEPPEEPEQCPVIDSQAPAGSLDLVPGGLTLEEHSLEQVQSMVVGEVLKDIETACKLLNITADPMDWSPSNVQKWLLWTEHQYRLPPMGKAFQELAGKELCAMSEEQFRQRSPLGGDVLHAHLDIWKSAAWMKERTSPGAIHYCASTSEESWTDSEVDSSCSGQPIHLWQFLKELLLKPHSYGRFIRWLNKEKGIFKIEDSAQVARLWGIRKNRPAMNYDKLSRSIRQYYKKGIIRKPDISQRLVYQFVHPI
Procedure, shortened: as §1

ETV7 = biological target: T10, ETV7 (Homo sapiens, UniProt Q9Y603 1-341); details: protein: recombinant; tags: N-terminal GST; dsDNA, one strand shown
T10 sequence: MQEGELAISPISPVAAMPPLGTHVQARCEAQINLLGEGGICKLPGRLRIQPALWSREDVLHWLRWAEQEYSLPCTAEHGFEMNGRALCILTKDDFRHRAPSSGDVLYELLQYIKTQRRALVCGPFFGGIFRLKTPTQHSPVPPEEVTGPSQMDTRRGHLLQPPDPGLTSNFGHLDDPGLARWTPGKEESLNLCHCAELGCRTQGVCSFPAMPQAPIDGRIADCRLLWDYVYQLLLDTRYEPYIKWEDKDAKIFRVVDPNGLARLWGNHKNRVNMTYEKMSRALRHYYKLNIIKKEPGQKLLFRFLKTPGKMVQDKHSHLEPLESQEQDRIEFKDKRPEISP
Procedure, shortened: as §1

ELF5 = biological target: T11, ELF5 (Homo sapiens, UniProt Q9UKW6-2 1-255); details: protein: recombinant; tags: N-terminal GST; dsDNA, one strand shown
T11 sequence: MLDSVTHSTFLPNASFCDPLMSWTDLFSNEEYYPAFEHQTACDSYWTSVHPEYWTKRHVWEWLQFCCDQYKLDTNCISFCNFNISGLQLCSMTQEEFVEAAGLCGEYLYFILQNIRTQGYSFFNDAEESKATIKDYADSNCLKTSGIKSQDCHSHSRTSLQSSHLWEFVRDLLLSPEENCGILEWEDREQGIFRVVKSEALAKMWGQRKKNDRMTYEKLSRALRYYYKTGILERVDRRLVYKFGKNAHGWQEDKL
Procedure, shortened: as §1

ETV3 = biological target: T12, ETV3 (Homo sapiens, UniProt P41162-2 1-143); details: protein: recombinant; tags: N-terminal GST; dsDNA, one strand shown
T12 sequence: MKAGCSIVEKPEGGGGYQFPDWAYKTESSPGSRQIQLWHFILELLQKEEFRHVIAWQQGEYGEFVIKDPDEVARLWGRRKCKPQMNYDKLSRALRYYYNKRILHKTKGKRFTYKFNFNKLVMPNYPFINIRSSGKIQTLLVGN
Procedure, shortened: as §1

ETV6 = ETV6 (Homo sapiens, UniProt P41212 1-452); details: protein: recombinant; tags: N-terminal GST; dsDNA, one strand shown
Procedure, shortened: as §1

ELF4, sequence (Q99607 whole entry): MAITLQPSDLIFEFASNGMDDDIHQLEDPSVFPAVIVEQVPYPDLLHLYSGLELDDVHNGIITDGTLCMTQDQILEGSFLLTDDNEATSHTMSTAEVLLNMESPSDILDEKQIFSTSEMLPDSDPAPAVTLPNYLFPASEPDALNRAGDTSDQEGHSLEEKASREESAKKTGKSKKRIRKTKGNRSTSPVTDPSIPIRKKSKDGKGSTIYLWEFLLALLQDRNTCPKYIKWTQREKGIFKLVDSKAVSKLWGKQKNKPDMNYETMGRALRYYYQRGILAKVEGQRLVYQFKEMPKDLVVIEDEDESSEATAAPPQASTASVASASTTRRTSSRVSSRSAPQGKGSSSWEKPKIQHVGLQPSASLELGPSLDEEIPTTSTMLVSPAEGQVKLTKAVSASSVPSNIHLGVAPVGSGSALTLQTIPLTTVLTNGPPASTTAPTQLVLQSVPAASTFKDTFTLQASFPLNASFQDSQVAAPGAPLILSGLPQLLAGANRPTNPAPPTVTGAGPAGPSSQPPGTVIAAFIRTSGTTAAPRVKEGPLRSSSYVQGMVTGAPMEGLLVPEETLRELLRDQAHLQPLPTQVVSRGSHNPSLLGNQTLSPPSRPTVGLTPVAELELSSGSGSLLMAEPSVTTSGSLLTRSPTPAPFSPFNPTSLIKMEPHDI
ETV1, sequence (P50549 whole entry): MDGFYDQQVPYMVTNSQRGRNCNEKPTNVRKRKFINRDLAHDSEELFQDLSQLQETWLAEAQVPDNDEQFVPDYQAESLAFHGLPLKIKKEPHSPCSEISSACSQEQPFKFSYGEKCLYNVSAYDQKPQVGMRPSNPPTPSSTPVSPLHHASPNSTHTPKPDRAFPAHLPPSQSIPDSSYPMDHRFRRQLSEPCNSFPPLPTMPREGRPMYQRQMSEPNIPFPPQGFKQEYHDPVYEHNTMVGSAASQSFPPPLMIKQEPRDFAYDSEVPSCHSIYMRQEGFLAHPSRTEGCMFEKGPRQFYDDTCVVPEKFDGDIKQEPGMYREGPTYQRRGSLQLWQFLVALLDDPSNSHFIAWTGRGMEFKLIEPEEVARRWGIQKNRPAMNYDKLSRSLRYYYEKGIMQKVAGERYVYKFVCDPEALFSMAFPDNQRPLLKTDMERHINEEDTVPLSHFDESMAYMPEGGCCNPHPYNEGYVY
ETV6, sequence (P41212 whole entry): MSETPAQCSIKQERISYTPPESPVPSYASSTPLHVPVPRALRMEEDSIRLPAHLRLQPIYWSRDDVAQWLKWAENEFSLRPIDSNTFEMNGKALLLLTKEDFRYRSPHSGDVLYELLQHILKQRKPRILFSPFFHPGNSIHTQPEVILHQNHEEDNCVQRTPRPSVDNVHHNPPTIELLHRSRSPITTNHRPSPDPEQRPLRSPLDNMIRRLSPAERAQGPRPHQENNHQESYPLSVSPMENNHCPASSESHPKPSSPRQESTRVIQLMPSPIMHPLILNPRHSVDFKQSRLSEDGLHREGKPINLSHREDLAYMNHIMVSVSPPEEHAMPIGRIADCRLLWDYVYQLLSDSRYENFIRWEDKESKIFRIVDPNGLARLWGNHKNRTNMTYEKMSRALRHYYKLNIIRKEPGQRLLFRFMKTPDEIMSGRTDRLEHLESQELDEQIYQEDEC
HSF1, sequence (Q00613 whole entry): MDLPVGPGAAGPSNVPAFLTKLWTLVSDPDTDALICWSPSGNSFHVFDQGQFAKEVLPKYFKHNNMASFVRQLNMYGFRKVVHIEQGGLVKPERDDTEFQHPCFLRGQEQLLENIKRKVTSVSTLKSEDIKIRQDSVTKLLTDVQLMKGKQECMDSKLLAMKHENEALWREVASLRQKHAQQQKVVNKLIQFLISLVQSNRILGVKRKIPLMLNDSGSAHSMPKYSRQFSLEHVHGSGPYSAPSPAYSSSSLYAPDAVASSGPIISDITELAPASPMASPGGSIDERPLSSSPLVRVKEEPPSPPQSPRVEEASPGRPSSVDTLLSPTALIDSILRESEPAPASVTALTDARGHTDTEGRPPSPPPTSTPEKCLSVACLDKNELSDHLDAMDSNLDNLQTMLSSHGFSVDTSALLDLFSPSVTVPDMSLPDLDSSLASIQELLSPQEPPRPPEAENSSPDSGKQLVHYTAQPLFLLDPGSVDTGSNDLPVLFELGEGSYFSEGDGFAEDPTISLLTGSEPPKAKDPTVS
ETV5, sequence (P41161 whole entry): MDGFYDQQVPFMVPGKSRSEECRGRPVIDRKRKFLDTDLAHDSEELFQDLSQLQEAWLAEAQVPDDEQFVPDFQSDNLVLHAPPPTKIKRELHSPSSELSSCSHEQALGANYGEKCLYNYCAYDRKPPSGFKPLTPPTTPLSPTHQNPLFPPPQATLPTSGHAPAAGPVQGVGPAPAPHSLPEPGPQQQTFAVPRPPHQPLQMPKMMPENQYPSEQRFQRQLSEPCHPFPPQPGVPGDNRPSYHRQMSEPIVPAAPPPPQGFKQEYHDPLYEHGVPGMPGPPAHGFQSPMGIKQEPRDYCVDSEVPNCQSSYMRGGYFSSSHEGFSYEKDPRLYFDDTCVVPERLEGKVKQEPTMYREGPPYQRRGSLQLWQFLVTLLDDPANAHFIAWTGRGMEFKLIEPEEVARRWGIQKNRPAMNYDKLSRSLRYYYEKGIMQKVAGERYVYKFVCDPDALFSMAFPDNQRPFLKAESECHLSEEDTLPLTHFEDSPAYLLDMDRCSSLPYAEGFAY
CRX, sequence (O43186 whole entry): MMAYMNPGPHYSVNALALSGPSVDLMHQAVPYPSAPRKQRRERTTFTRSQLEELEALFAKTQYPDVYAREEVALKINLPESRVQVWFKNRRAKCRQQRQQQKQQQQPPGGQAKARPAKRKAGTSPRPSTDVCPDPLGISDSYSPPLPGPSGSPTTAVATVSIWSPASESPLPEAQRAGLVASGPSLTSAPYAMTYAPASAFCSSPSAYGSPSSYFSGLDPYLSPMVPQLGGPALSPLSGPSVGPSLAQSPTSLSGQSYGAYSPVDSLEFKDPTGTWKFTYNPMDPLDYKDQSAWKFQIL

Sequence: TCTGTT
- binding signal (FEV): 1.29 fold enrichment (6-mer frequency, TF over GST control)
- binding signal (ETV5): 1.27 fold enrichment (6-mer frequency, TF over GST control)
- binding signal (HSF1): 1.43 fold enrichment (6-mer frequency, TF over GST control)
- binding signal (SPIC): 1.31 fold enrichment (6-mer frequency, TF over GST control)
- binding signal (ELF4): 1.39 fold enrichment (6-mer frequency, TF over GST control)
- binding signal (ELK4): 1.25 fold enrichment (6-mer frequency, TF over GST control)
- binding signal (ETV2): 1.3 fold enrichment (6-mer frequency, TF over GST control)
- binding signal (ELF3): 1.53 fold enrichment (6-mer frequency, TF over GST control)
- binding signal (CRX): 1.27 fold enrichment (6-mer frequency, TF over GST control)
- binding signal (ETV1): 1.41 fold enrichment (6-mer frequency, TF over GST control)
- binding signal (ERF): 1.43 fold enrichment (6-mer frequency, TF over GST control)
- binding signal (ETV3L): 1.32 fold enrichment (6-mer frequency, TF over GST control)
- binding signal (ETS2): 1.48 fold enrichment (6-mer frequency, TF over GST control)
- binding signal (SPDEF): 1.35 fold enrichment (6-mer frequency, TF over GST control)
- binding signal (ETV7): 1.46 fold enrichment (6-mer frequency, TF over GST control)
- binding signal (ELF5): 1.4 fold enrichment (6-mer frequency, TF over GST control)
- binding signal (ETV3): 1.25 fold enrichment (6-mer frequency, TF over GST control)
- binding signal (ETV6): 1.35 fold enrichment (6-mer frequency, TF over GST control)
